Assay results published in PubChem BioAssay (NCATS).
Inconclusive results are not listed. The source made the active and inactive calls. The call rests on the fitted dose curve; in most records, active means well fitted inhibition curve with a large enough effect; inconclusive means small, poorly fitted or top-dose-only effect; inactive means flat fitted curve, though single readings scatter.

Test system: N140
Assay: qHTS profiling for inhibitors of Plasmodium falciparum proliferation (AID 504749); further: nearly all actives have a fitted effect of over 60% in size;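 on activity, negative = inhibition: 0% = DMSO vehicle and full inhibition = artemisinin control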
Details: P. falciparum in erythrocytes, SYBR Green DNA, 72 h; series mostly up to 28.7 µM; activity, negative = inhibition: at the top concentration
Summary of the method: (§1)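 P. falciparum-infected erythrocytes (0.3% parasitemia, 2.5% hematocrit) incubated with compound 72 h at 37 C, 5% CO2. Parasite DNA detected by SYBR Green after lysis, overnight at room temperature; normalised to 0.29 uM artemisinin and DMSO.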
Potency means the concentration at half of the fitted maximal effect.

Row | SMILES | Potency | activity, negative = inhibition
1 | C=C1C(=CC=C2CCC[C@@]3(C)[C@@H]2CC[C@H]3[C@H](C)CCCC(C)C)C[C@@H](O)C[C@@H]1O | 14.1 µM (active) | –
2 | O=C(COc1ccc(Cl)cc1)OCCNC12CC3CC(CC(C3)C1)C2 | – | 5.31% (inactive)
3 | CCOC(=O)C1=C(C)NC(C)=C(C(=O)OCC)C1c1ccccc1C=CC(=O)OC(C)(C)C | 10 µM (active) | –
4 | CN=C(NC#N)Nc1ccc(C2=NNC(=O)C[C@@H]2C)cc1 | – | 6.94% (inactive)
5 | CCCCCCCC(=O)O | – | 6.18% (inactive)
6 | O=CCCCC=O | – | -15.7% (inactive)
7 | CCCCCC(CC)COC(=O)CC(C(=O)OCC(CC)CCCC)S(=O)(=O)O (stereo unspecified) | – | -8.02% (inactive)
8 | CCOC(=O)C1=CC2(CC)CCCN3CCc4c(n1c1ccccc41)C32 (stereo unspecified) | 8.91 µM (active) | –
9 | O=C(O)CCC(=O)C(=O)O | – | 10% (inactive)
10 | O=C(O)c1cc(=O)c2c3nc4ccccc4oc-3cc(=O)c2[nH]1 | – | -22% (inactive)
11 | O=C(Nc1cccc(C(F)(F)F)c1)c1cc(Br)cc(Br)c1O | 11.2 µM (active) | –
12 | CC(Cc1ccc(O)c(O)c1)C(C)Cc1ccc(O)c(O)c1 (stereo unspecified) | – | -21.7% (inactive)
13 | CCN(CC)CCOc1ccc(-c2nc3cc(Cl)ccc3s2)cc1 | – | -24.1% (inactive)
14 | COC(=O)C1=C(C#N)NC(C)=C(C(=O)OC(C)C)C1c1cccc([N+](=O)[O-])c1 (stereo unspecified) | 7.94 µM (active) | –
15 | IC(I)I | – | 4.46% (inactive)
16 | CC1=C(/C=C/C(C)=C/C=C/C(C)=C/CO)C(C)(C)CCC1 | 8.91 µM (active) | –
17 | COC(=O)[C@H]1[C@H]2CC3c4[nH]c5ccccc5c4CCN3C[C@@H]2CC[C@@H]1O (stereo partly specified) | – | 13.6% (inactive)
18 | NC(=O)c1ncn(C2OC(CO)C(O)C2O)n1 (stereo unspecified) | – | -4.68% (inactive)
19 | CC[C@@]1(O)C(=O)OCc2c1cc1n(c2=O)Cc2cc3c([N+](=O)[O-])cccc3nc2-1 | 8.91 µM (active) | –
20 | Clc1cc(Cl)c(OCC#CI)cc1Cl | 10 µM (active) | –

Test system: P93_24
Assay: as above
Details: P. falciparum in erythrocytes, SYBR Green DNA, 72 h; series mostly up to 28.7 µM; activity, negative = inhibition: at the top concentration
Summary of the method: as §1

Row | SMILES | activity, negative = inhibition | Potency
21 | O=C(COc1ccc(Cl)cc1)OCCNC12CC3CC(CC(C3)C1)C2 | -4.48% (inactive) | –
22 | CCOC(=O)C1=C(C)NC(C)=C(C(=O)OCC)C1c1ccccc1C=CC(=O)OC(C)(C)C | – | 7.08 µM (active)
23 | CN=C(NC#N)Nc1ccc(C2=NNC(=O)C[C@@H]2C)cc1 | -16.3% (inactive) | –
24 | CCCCCCCC(=O)O | 4.23% (inactive) | –
25 | CC(=O)Oc1cc(C)c(OC(C)=O)c2ccccc12 | – | 7.94 µM (active)
26 | CCCCCC(CC)COC(=O)CC(C(=O)OCC(CC)CCCC)S(=O)(=O)O (stereo unspecified) | -1.28% (inactive) | –
27 | O=C1CSC2(CCN(CCCN3c4ccccc4Sc4ccc(Cl)cc43)CC2)N1 | – | 8.91 µM (active)
28 | CCCCCCOc1ccc(C(=N)N(CCCC)CCCC)c2ccccc12 | -88.8% (inactive) | –
29 | CCOC(=O)C1=CC2(CC)CCCN3CCc4c(n1c1ccccc41)C32 (stereo unspecified) | – | 7.94 µM (active)
30 | O=C(O)CCC(=O)C(=O)O | 6.2% (inactive) | –
31 | COC(=O)C1=C(C#N)NC(C)=C(C(=O)OC(C)C)C1c1cccc([N+](=O)[O-])c1 (stereo unspecified) | – | 12.6 µM (active)
32 | IC(I)I | 10.3% (inactive) | –
33 | COC(=O)[C@H]1[C@H]2CC3c4[nH]c5ccccc5c4CCN3C[C@@H]2CC[C@@H]1O (stereo partly specified) | 7.79% (inactive) | –
34 | NC(=O)c1ncn(C2OC(CO)C(O)C2O)n1 (stereo unspecified) | -6.05% (inactive) | –
35 | CC[C@@]1(O)C(=O)OCc2c1cc1n(c2=O)Cc2cc3c([N+](=O)[O-])cccc3nc2-1 | – | 7.94 µM (active)
36 | Clc1cc(Cl)c(OCC#CI)cc1Cl | – | 7.94 µM (active)
